# Results taken from the supplement of paper PMC4466140.
# Experiments:
# Assay in all cases: SPOT peptide array binding signal intensity (averaged, normalized) (arbitrary units (background-subtracted, floor 0; scale differs between SH3 domains)); higher = stronger binding of the SH3 domain to the peptide
# AgAbp1 = molecular target: AgAbp1
# How it was run: (§1)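 Cellulose membranes carried synthetic 15-mer peptides with cysteines swapped for serines. These were incubated overnight at 4°C with 10 μg/ml of GST-fused SH3 domains from four yeast species in TBS-based blocking buffer. Binding signal, detected with anti-GST antibody and quantified in Genespotter, is the normalized, background-subtracted spot intensity averaged over replicates, in arbitrary units specific to each domain.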
# AgBbc1 = molecular target: AgBbc1
# How it was run: as §1
# AgBem1-D1 = molecular target: AgBem1-D1
# How it was run: as §1
# AgBzz1-D1 = molecular target: AgBzz1-D1
# How it was run: as §1
# AgBzz1-D2 = molecular target: AgBzz1-D2
# How it was run: as §1
# AgCyk3 = molecular target: AgCyk3
# How it was run: as §1
# AgFus1 = molecular target: AgFus1
# How it was run: as §1
# AgHof1 = molecular target: AgHof1
# How it was run: as §1
# AgHse1 = molecular target: AgHse1
# How it was run: as §1
# AgLsb1 = molecular target: AgLsb1
# How it was run: as §1
# AgLsb4 = molecular target: AgLsb4
# How it was run: as §1
# AgMyo5 = molecular target: AgMyo5
# How it was run: as §1
# AgNbp2 = molecular target: AgNbp2
# How it was run: as §1
# AgRvs167 = molecular target: AgRvs167
# How it was run: as §1
# AgSho1 = molecular target: AgSho1
# How it was run: as §1
# AgSla1-D1-D2 = molecular target: AgSla1-D1-D2
# How it was run: as §1
# AgSla1-D3 = molecular target: AgSla1-D3
# How it was run: as §1
# CaAbp1-D1 = molecular target: CaAbp1-D1
# How it was run: as §1
# CaAbp1-D2 = molecular target: CaAbp1-D2
# How it was run: as §1
# CaBbc1 = molecular target: CaBbc1
# How it was run: as §1
# CaBem1-D1 = molecular target: CaBem1-D1
# How it was run: as §1
# CaBzz1-D1 = molecular target: CaBzz1-D1
# How it was run: as §1
# CaBzz1-D2 = molecular target: CaBzz1-D2
# How it was run: as §1
# CaCyk3 = molecular target: CaCyk3
# How it was run: as §1
# CaFus1 = molecular target: CaFus1
# How it was run: as §1
# CaHof1 = molecular target: CaHof1
# How it was run: as §1
# CaHse1 = molecular target: CaHse1
# How it was run: as §1
# CaLsb1 = molecular target: CaLsb1
# How it was run: as §1
# CaLsb4 = molecular target: CaLsb4
# How it was run: as §1
# CaMyo5 = molecular target: CaMyo5
# How it was run: as §1
# CaNbp2 = molecular target: CaNbp2
# How it was run: as §1
# CaRvs167 = molecular target: CaRvs167
# How it was run: as §1
# CaRvs167-3 = molecular target: CaRvs167-3
# How it was run: as §1
# CaSho1 = molecular target: CaSho1
# How it was run: as §1
# CaSla1-D1-D2 = molecular target: CaSla1-D1-D2
# How it was run: as §1
# CaSla1-D3 = molecular target: CaSla1-D3
# How it was run: as §1
# ScAbp1 = molecular target: ScAbp1
# How it was run: as §1
# ScBbc1 = molecular target: ScBbc1
# How it was run: as §1
# ScBem1-D1 = molecular target: ScBem1-D1
# How it was run: as §1
# ScBzz1-D1 = molecular target: ScBzz1-D1
# How it was run: as §1
# ScBzz1-D2 = molecular target: ScBzz1-D2
# How it was run: as §1
# ScCyk3 = molecular target: ScCyk3
# How it was run: as §1
# ScFus1 = molecular target: ScFus1
# How it was run: as §1
# ScHof1 = molecular target: ScHof1
# How it was run: as §1
# ScHse1 = molecular target: ScHse1
# How it was run: as §1
# ScLsb1 = molecular target: ScLsb1
# How it was run: as §1
# ScLsb2 = molecular target: ScLsb2
# How it was run: as §1
# ScLsb3 = molecular target: ScLsb3
# How it was run: as §1
# ScLsb4 = molecular target: ScLsb4
# How it was run: as §1
# ScMyo3 = molecular target: ScMyo3
# How it was run: as §1
# ScMyo5 = molecular target: ScMyo5
# How it was run: as §1
# ScNbp2 = molecular target: ScNbp2
# How it was run: as §1
# ScPex13 = molecular target: ScPex13
# How it was run: as §1
# ScRvs167 = molecular target: ScRvs167
# How it was run: as §1
# ScSho1 = molecular target: ScSho1
# How it was run: as §1
# ScSla1-D1-D2 = molecular target: ScSla1-D1-D2
# How it was run: as §1
# ScSla1-D3 = molecular target: ScSla1-D3
# How it was run: as §1
# SpAbp1-D1 = molecular target: SpAbp1-D1
# How it was run: as §1
# SpBbc1 = molecular target: SpBbc1
# How it was run: as §1
# SpBzz1-D1 = molecular target: SpBzz1-D1
# How it was run: as §1
# SpBzz1-D2 = molecular target: SpBzz1-D2
# How it was run: as §1
# SpCyk3 = molecular target: SpCyk3
# How it was run: as §1
# SpHof1 = molecular target: SpHof1
# How it was run: as §1
# SpHof1-2 = molecular target: SpHof1-2
# How it was run: as §1
# SpHof1-3 = molecular target: SpHof1-3
# How it was run: as §1
# SpHse1 = molecular target: SpHse1
# How it was run: as §1
# SpLsb1 = molecular target: SpLsb1
# How it was run: as §1
# SpLsb4 = molecular target: SpLsb4
# How it was run: as §1
# SpMyo1 = molecular target: SpMyo1
# How it was run: as §1
# SpNbp2 = molecular target: SpNbp2
# How it was run: as §1
# SpPex13 = molecular target: SpPex13
# How it was run: as §1
# SpRvs167 = molecular target: SpRvs167
# How it was run: as §1
# SpSla1-D1-D2 = molecular target: SpSla1-D1-D2
# How it was run: as §1
# SpSla1-D3 = molecular target: SpSla1-D3
# How it was run: as §1
binder,measurement,setting,value
HRRRRVFSIPSLKSI,SPOT peptide array binding signal intensity,AgAbp1,65.5
same,SPOT peptide array binding signal intensity,AgBbc1,88.2
same,SPOT peptide array binding signal intensity,AgBem1-D1,426
same,SPOT peptide array binding signal intensity,AgBzz1-D1,45
same,SPOT peptide array binding signal intensity,AgBzz1-D2,28.5
same,SPOT peptide array binding signal intensity,AgCyk3,18
same,SPOT peptide array binding signal intensity,AgFus1,1100
same,SPOT peptide array binding signal intensity,AgHof1,117
same,SPOT peptide array binding signal intensity,AgHse1,2250
same,SPOT peptide array binding signal intensity,AgLsb1,51.2
same,SPOT peptide array binding signal intensity,AgLsb4,264
same,SPOT peptide array binding signal intensity,AgMyo5,6
same,SPOT peptide array binding signal intensity,AgNbp2,470
same,SPOT peptide array binding signal intensity,AgRvs167,15.8
same,SPOT peptide array binding signal intensity,AgSho1,168
same,SPOT peptide array binding signal intensity,AgSla1-D1-D2,776
same,SPOT peptide array binding signal intensity,AgSla1-D3,11
same,SPOT peptide array binding signal intensity,CaAbp1-D1,703
same,SPOT peptide array binding signal intensity,CaAbp1-D2,734
same,SPOT peptide array binding signal intensity,CaBbc1,198
same,SPOT peptide array binding signal intensity,CaBem1-D1,100
same,SPOT peptide array binding signal intensity,CaBzz1-D1,60
same,SPOT peptide array binding signal intensity,CaBzz1-D2,69
same,SPOT peptide array binding signal intensity,CaCyk3,75
same,SPOT peptide array binding signal intensity,CaFus1,1310
same,SPOT peptide array binding signal intensity,CaHof1,0.5
same,SPOT peptide array binding signal intensity,CaHse1,232
same,SPOT peptide array binding signal intensity,CaLsb1,2.5
same,SPOT peptide array binding signal intensity,CaLsb4,196
same,SPOT peptide array binding signal intensity,CaMyo5,3.5
same,SPOT peptide array binding signal intensity,CaNbp2,887
same,SPOT peptide array binding signal intensity,CaRvs167,103
same,SPOT peptide array binding signal intensity,CaRvs167-3,319
same,SPOT peptide array binding signal intensity,CaSho1,1550
same,SPOT peptide array binding signal intensity,CaSla1-D1-D2,49
same,SPOT peptide array binding signal intensity,CaSla1-D3,29.5
same,SPOT peptide array binding signal intensity,ScAbp1,38
same,SPOT peptide array binding signal intensity,ScBbc1,43.5
same,SPOT peptide array binding signal intensity,ScBem1-D1,76
same,SPOT peptide array binding signal intensity,ScBzz1-D1,21
same,SPOT peptide array binding signal intensity,ScBzz1-D2,51
same,SPOT peptide array binding signal intensity,ScCyk3,238
same,SPOT peptide array binding signal intensity,ScFus1,1620
same,SPOT peptide array binding signal intensity,ScHof1,3
same,SPOT peptide array binding signal intensity,ScHse1,2170
same,SPOT peptide array binding signal intensity,ScLsb1,48.8
same,SPOT peptide array binding signal intensity,ScLsb2,12.5
same,SPOT peptide array binding signal intensity,ScLsb3,780
same,SPOT peptide array binding signal intensity,ScLsb4,44.5
same,SPOT peptide array binding signal intensity,ScMyo3,9.75
same,SPOT peptide array binding signal intensity,ScMyo5,8
same,SPOT peptide array binding signal intensity,ScNbp2,841
same,SPOT peptide array binding signal intensity,ScPex13,≤ 0
same,SPOT peptide array binding signal intensity,ScRvs167,95.5
same,SPOT peptide array binding signal intensity,ScSho1,1320
same,SPOT peptide array binding signal intensity,ScSla1-D1-D2,321
same,SPOT peptide array binding signal intensity,ScSla1-D3,12.8
same,SPOT peptide array binding signal intensity,SpAbp1-D1,293
same,SPOT peptide array binding signal intensity,SpBbc1,12
same,SPOT peptide array binding signal intensity,SpBzz1-D1,122
LLRRTIPKRPFYHVL,SPOT peptide array binding signal intensity,CaNbp2,262
same,SPOT peptide array binding signal intensity,CaRvs167,48.2
same,SPOT peptide array binding signal intensity,CaRvs167-3,92
same,SPOT peptide array binding signal intensity,CaSho1,608
same,SPOT peptide array binding signal intensity,CaSla1-D1-D2,140
same,SPOT peptide array binding signal intensity,CaSla1-D3,3
same,SPOT peptide array binding signal intensity,ScAbp1,23.5
same,SPOT peptide array binding signal intensity,ScBbc1,25.5
same,SPOT peptide array binding signal intensity,ScBem1-D1,7
same,SPOT peptide array binding signal intensity,ScBzz1-D1,3.5
same,SPOT peptide array binding signal intensity,ScBzz1-D2,13
same,SPOT peptide array binding signal intensity,ScCyk3,26
same,SPOT peptide array binding signal intensity,ScFus1,307
same,SPOT peptide array binding signal intensity,ScHof1,1.5
same,SPOT peptide array binding signal intensity,ScHse1,898
same,SPOT peptide array binding signal intensity,ScLsb1,44.2
same,SPOT peptide array binding signal intensity,ScLsb2,13
same,SPOT peptide array binding signal intensity,ScLsb3,855
same,SPOT peptide array binding signal intensity,ScLsb4,18.5
same,SPOT peptide array binding signal intensity,ScMyo3,0.5
same,SPOT peptide array binding signal intensity,ScMyo5,≤ 0
same,SPOT peptide array binding signal intensity,ScNbp2,343
same,SPOT peptide array binding signal intensity,ScPex13,110
same,SPOT peptide array binding signal intensity,ScRvs167,612
same,SPOT peptide array binding signal intensity,ScSho1,357
same,SPOT peptide array binding signal intensity,ScSla1-D1-D2,146
same,SPOT peptide array binding signal intensity,ScSla1-D3,2
same,SPOT peptide array binding signal intensity,SpAbp1-D1,402
same,SPOT peptide array binding signal intensity,SpBbc1,5
same,SPOT peptide array binding signal intensity,SpBzz1-D1,76
same,SPOT peptide array binding signal intensity,SpBzz1-D2,≤ 0
same,SPOT peptide array binding signal intensity,SpCyk3,≤ 0
same,SPOT peptide array binding signal intensity,SpHof1,73
same,SPOT peptide array binding signal intensity,SpHof1-2,3.25
same,SPOT peptide array binding signal intensity,SpHof1-3,401
same,SPOT peptide array binding signal intensity,SpHse1,372
same,SPOT peptide array binding signal intensity,SpLsb1,36.5
same,SPOT peptide array binding signal intensity,SpLsb4,463
same,SPOT peptide array binding signal intensity,SpMyo1,0.5
same,SPOT peptide array binding signal intensity,SpNbp2,181
same,SPOT peptide array binding signal intensity,SpPex13,1.5
same,SPOT peptide array binding signal intensity,SpRvs167,227
same,SPOT peptide array binding signal intensity,SpSla1-D1-D2,≤ 0
same,SPOT peptide array binding signal intensity,SpSla1-D3,11
